Data as given in PubChem BioAssay (NCI).
This is part of a sample that, as a whole, favours compounds with a hit. Of some 83,000 tested, about 20% had one in any assay.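 Single-dose data. Exposure time 48 hours. Values below 10 considered active.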 Active and inactive are the calls of the source.

What follows are molecules tested on HL-60(TB) leukemia (assay: NCI-60 one-dose screen, 48 h (100 = growth as untreated, 0 = no growth, -100 = all killed)). Conditions: 10 µM unless noted.

SMILES | growth
CCO/C=N/C1=C(C#N)C(c2ccc(Cl)cc2)c2c(c3ccccc3n(C)c2=O)O1 (stereo not given) | 53.4% (inactive)
Cc1ccc(C(=O)Nc2ccc(CN3CCN(C)CC3)c(C(F)(F)F)c2)cc1C#Cc1cnc(N)cc1C#N | -53.5% (active)
CCN(C)S(=O)(=O)Nc1cccc(Nc2ncnc3cc(NC(=O)CCl)ccc23)c1Cl | 4.38% (active)
COCC(=O)NNc1[nH]c(-c2ccc(OC)cc2)cc1C#N | 6.53% (active)
COC(=O)CNC(=O)c1ccc(NC(=O)c2[nH]c(C)c(Cl)c2Cl)c(O[C@H]2CCNC2)c1 | 95.7% (inactive)
CC(C(=O)O)N1C(N)=NNC1c1ccccc1O (stereo not given) | 92.8% (inactive)
Cc1ccccc1COc1ccc(-c2ccnn2-c2ccc(Cl)cc2)cc1 | 13.3% (inactive)
N/C(=N\c1nc2ccccc2s1)NC(=O)Nc1ccccc1 | 12.8% (inactive)
Cc1ccc(-c2cc(-c3nnc(SCC(=O)c4ccccc4)o3)c3ccccc3n2)cc1 | 103% (inactive)
Cc1c(-c2ccccc2)[nH]c2ccccc12 | 106% (inactive)
CN1C(=O)C2(Nc3cc(Cl)ccc3S2)c2cc(Cl)ccc21 (stereo not given) | 97.8% (inactive)
NS(=O)(=O)c1ccc(C(=O)N/N=C(\CS(=O)(=O)c2ccccc2)c2cc3cc(Br)ccc3o2)cc1 | 115% (inactive)
CCOC(=O)CNP(=O)(OC[C@@H](Cc1ccccc1)NC(=O)c1cc2ccccc2s1)Oc1ccccc1 (stereo not given in full) | 79.4% (inactive)
COc1ccc(-c2[nH]c3ccccc3c2C=C(C#N)C#N)cc1 | -48.9% (active)
CCN(CC)c1cc2oc3cc(N)cc(=N)c-3nc2cc1C | -15.2% (active)
